PubChem BioAssay
Calls of active or inactive are those of the source. No rule for the calls is given here.

Target: Pantothenate synthetase (Mycobacterium tuberculosis (strain ATCC 25618 / H37Rv)) (UniProt P9WIL5)
Experiment: Coupled enzyme confirmation of inhibitors against recombinant Mtb PanC (AID 375);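 also: 0% = full reaction with vehicle and 100% = no enzyme background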
Settings: coupled enzyme assay; at 10 µM, stronger effect = higher value

Sequence of Pantothenate synthetase (Mycobacterium tuberculosis (strain ATCC 25618 / H37Rv)) (P9WIL5 whole entry, looked up): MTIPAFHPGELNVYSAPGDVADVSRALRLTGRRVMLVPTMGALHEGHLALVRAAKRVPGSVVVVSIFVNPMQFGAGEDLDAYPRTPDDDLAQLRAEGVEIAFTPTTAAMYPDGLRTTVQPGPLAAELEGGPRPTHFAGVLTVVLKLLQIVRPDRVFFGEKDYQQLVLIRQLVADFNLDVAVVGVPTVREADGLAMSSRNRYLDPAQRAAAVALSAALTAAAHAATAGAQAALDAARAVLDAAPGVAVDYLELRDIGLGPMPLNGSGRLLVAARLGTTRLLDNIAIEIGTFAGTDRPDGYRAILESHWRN

Compound | inhibition
O=C(Nc1ccc(N2C(=O)C3C4C=CC(C4)C3C2=O)cc1)Nc1nncs1 (centres undefined) | 5% (inactive)
Cc1cc(N2CCN(C3CCCC3)CC2)n2c(nc3ccccc32)c1C#N | 0% (inactive)
CC1CCCCC1NC(=O)Cn1nnc(-c2ccc(Cl)cc2)n1 (centres undefined) | 1% (inactive)
OC(COc1ccc2ccccc2c1)CN1CCOCC1 (centres undefined) | 0% (inactive)
Cc1ccc(C)c(-n2c(CNC(=O)c3ccco3)nnc2SCC(=O)Nc2nnc(C)s2)c1 | 0% (inactive)
CCn1c(CC(=O)Nc2cccc(OC)c2)nnc1SCC(=O)Nc1nccs1 | 0% (inactive)
O=C(Nc1ncnc2sc3c(c12)CCC3)c1ccco1 | 0% (inactive)
COC(=O)CCCCCc1ccc(C(C)=O)s1 | 4% (inactive)
COc1cc(NC(=O)c2cc(OC)c(OC)c(OC)c2)c(OC)cc1NC(=O)CN1CCCCC1 | 1% (inactive)
Cc1ccccc1-c1nc(CN2CCC(C(=O)NCCCN3CCCC3)CC2)c(C)o1 | 0% (inactive)
CCOCCCNC(=O)C(c1ccccc1)N(Cc1ccc2c(c1)OCO2)C(=O)CNC(C)=O (centres undefined) | 1% (inactive)
CCOc1ccc(C(CC(=O)O)NC(=O)c2ccco2)cc1OC (centres undefined) | 2% (inactive)
Cc1cc(NC(=O)CS(=O)(=O)c2cn(Cc3ccccc3Cl)c3ccccc23)no1 | 9% (inactive)
COc1cc2cc(C(c3nnnn3C3CCCC3)N3CCCCCC3)c(=O)[nH]c2cc1OC (centres undefined) | 5% (inactive)
Cn1c(=O)c2c(ncn2CCO)n(C)c1=O | 1% (inactive)
CCOc1ccc(CN2C(=O)c3ccccc3C2C(=O)NCc2cccnc2)cc1 (centres undefined) | 0% (inactive)
COc1cccc(Nc2nnc(SCC(=O)N3CC(C)OC(C)C3)s2)c1 (centres undefined) | 2% (inactive)
OC1C=CSc2nc3ccccc3n21 (centres undefined) | 0% (inactive)
O=C(O)C1CC(=O)N(Cc2ccccc2)C1 (centres undefined) | 1% (inactive)
COC(=O)CSc1nnc(CSc2nc(C)cc(C)n2)n1Cc1ccco1 | 0% (inactive)

Compound | inhibition
O=c1oc2c3c4c(cc2cc1-c1nc2ccccc2[nH]1)CCCN4CCC3 | 4% (inactive)
CN1CCN(c2nc3c(c(=O)[nH]c(=O)n3C)n2CCSc2nc3ccccc3s2)CC1 | 8% (inactive)
Cc1ccc2c(C)nc(NC3=NCN(C(C)C)CN3)nc2c1 | 0% (inactive)
COCCCN1C(=O)C(=O)/C(=C(/O)c2ccc(OC)cc2)C1c1ccc(O)c(OC)c1 (centres undefined) | 0% (inactive)
CCCN1C(=O)SC(CC(=O)Nc2ccc(Br)cc2)C1=O (centres undefined) | 2% (inactive)
CCOC(=O)c1ccc(NC(=O)CSc2nnc(COc3ccccc3)n2C)cc1 | 0% (inactive)
CC(C(=O)NC(=O)NC1CCCCC1)N1CCN(c2ccccn2)CC1 (centres undefined) | 0% (inactive)
c1ccc(-n2ncc3c(NC4CCCCCC4)ncnc32)cc1 | 0% (inactive)
COc1cccc(/C=N/n2cnnc2)c1OCc1ccccc1 | 0% (inactive)
O=C(OCn1nnc2ccccc2c1=O)c1cc2ccccc2o1 | 2% (inactive)
Oc1c(Cl)cc(Cl)cc1Sc1cc(Cl)cc(Cl)c1O | 0% (inactive)
CCc1ccc2oc(-c3cc(N)ccc3Cl)nc2c1 | 2% (inactive)
COc1ccc(N2CCN(c3ccc(N)cc3C#N)CC2)cc1 | 7% (inactive)
Cc1cc2c(=O)n(CC(=O)N3CCN(c4ccccc4)CC3)cnc2s1 | 0% (inactive)
CCN1C(=O)/C(=C2\C=Cc3ccccc3N2CC)OC1=S | 11% (inactive)
O=C(CSc1nnc2scc(-c3ccccc3)n12)N1CCN(Cc2ccccc2)CC1 | 6% (inactive)
Nc1nc2ccc(OC(F)(F)F)cc2s1 | 7% (inactive)
CCn1cc(C(=O)O)c(=O)c2cc(F)c(N3CCNCC3)nc21 | 6% (inactive)
CCOC(=O)CC(C#N)c1cn(C)c2ccccc12 (centres undefined) | 4% (inactive)
